We go through 14 compounds from PubChem BioAssay (NCI).

The panel holds about 83,000 compounds, 20% with a hit somewhere; the sample as a whole holds those more often.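 Values shown are percent growth following 48 h exposure of cells in 96-well plates to a single concentration of compound; below 10 was considered active.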 Unmarked numbers belong to inactive results. Calls of active or inactive are those of the source.

Some test systems named below: NCI-H23 lung; NCI-H226 lung; NCI-H322M lung; HOP-62 NSCLC; NCI-H460 lung; HOP-92 NSCLC; NCI-H522 lung; A549/ATCC NSCLC; 786-0 renal; COLO 205 colon.
Experiment in all cases: NCI-60 one-dose screen, 48 h (100 = growth as untreated, 0 = no growth, -100 = all killed)
What all share (conditions): 10 µM unless noted

Take `COc1ccc2c(c1)NC(=O)CN2c1nc(C)nc2ccccc12`: the growth was 20.4% in the test on NCI-H23 lung; 65.8% with NCI-H226 lung; 42.8% with NCI-H322M lung; 29.2% in the test on HOP-62 NSCLC; 2.28% (active) in the test on NCI-H460 lung; -5.74% (active) in the test on HOP-92 NSCLC. Also, the growth was -21.1% (active) in the test with NCI-H522 lung, 21.3% in the test with A549/ATCC NSCLC, 19.8% with 786-0 renal and -35% (active) with COLO 205 colon.
Consider `CC(=O)/C=C/c1cc2cc(Cl)ccc2[nH]c1=O`, for which the growth in the test on NCI-H23 lung is 87.5%; with NCI-H226 lung it was 85.1%; with NCI-H322M lung, 90.5%; in the test on HOP-62 NSCLC it was 68%; in the test with NCI-H460 lung, 78.5%; in the test on HOP-92 NSCLC, 94.5%. Further, the growth is 75.2% in the test with NCI-H522 lung, 85.2% in the test with A549/ATCC NSCLC, 74.5% in the test on 786-0 renal and 98.8% with COLO 205 colon.
Regarding `C=CCOc1ccc(/C(O)=C2\C(=O)C(=O)N(c3nccs3)C2c2ccccc2F)cc1` (stereo not given), the growth in the test on NCI-H23 lung is 119%; in the test on NCI-H226 lung, 102%; in the test on NCI-H322M lung, 80%; in the test on HOP-62 NSCLC it was 92.3%; with NCI-H460 lung, 94.4%; in the test with HOP-92 NSCLC it was 106%. For the same compound, the growth in the test with NCI-H522 lung is 100%; with A549/ATCC NSCLC it was 95.4%; in the test with 786-0 renal, 95.5%; in the test on COLO 205 colon it was 104%.
As for `Cc1cc(C)c(NC(=O)c2sc3nc4c(cc3c2N)CN(Cc2ccccc2)CC4)c(C)c1`, the growth in the test with NCI-H23 lung was 55.2%; in the test with NCI-H226 lung it was 49.5%; with NCI-H322M lung, 39.3%; in the test with HOP-62 NSCLC, 33.7%; with NCI-H460 lung, 10.8%; with HOP-92 NSCLC, 37.7%. Moreover, the growth in the test on NCI-H522 lung is 13.5%; with A549/ATCC NSCLC it was 30.3%; in the test with 786-0 renal, 39%; with COLO 205 colon it was 12.3%.
With `CCN(C(=O)c1cc2ncccc2[nH]1)[C@H]1CCC[C@@H](NCc2cccc(F)c2)C1`, the growth is 97.4% in the test on NCI-H23 lung; 101% in the test on NCI-H226 lung; 80.6% in the test on NCI-H322M lung; 105% in the test on HOP-62 NSCLC; 105% in the test with NCI-H460 lung; 92.1% with HOP-92 NSCLC. Further, the growth was 89.8% with NCI-H522 lung, 102% with A549/ATCC NSCLC, 110% in the test on 786-0 renal and 18.7% in the test with COLO 205 colon.
As for `NC(=S)NN=C1CCCCC1`, the growth in the test with NCI-H23 lung was 89.5%; in the test with NCI-H226 lung it was 87.5%; in the test on NCI-H322M lung it was 99.3%; with HOP-62 NSCLC, 91.9%; in the test with NCI-H460 lung, 97.8%; in the test with HOP-92 NSCLC, 92.1%. The growth with NCI-H522 lung was 70.3%; with A549/ATCC NSCLC it was 84.7%; with 786-0 renal it was 106%; in the test on COLO 205 colon, 93.2%.
On to `CC(=O)OC[Si](C)(C)c1ccccc1`, for which the growth is 112% in the test with NCI-H23 lung; 95.9% with NCI-H226 lung; 109% in the test on NCI-H322M lung; 110% in the test on HOP-62 NSCLC; 103% in the test on NCI-H460 lung; 92.1% in the test on HOP-92 NSCLC. Besides, the growth was 103% in the test on NCI-H522 lung, 95.8% in the test with A549/ATCC NSCLC, 96.9% in the test on 786-0 renal and 117% in the test with COLO 205 colon.
In the case of `CC/C(=C(\c1ccc(O)cc1)c1ccc(OCCN(C)CCN(C)C(=O)CCC(=O)c2c(C)[nH]c(/C=C3\N=C(c4ccc[nH]4)C=C3OC)c2C)cc1)c1ccccc1`, the growth in the test with NCI-H23 lung was 80.1%; in the test with NCI-H226 lung, 77%; with NCI-H322M lung it was 70.4%; with HOP-62 NSCLC, 91.3%; in the test with NCI-H460 lung, 58.2%; in the test with HOP-92 NSCLC, 58.8%. For the same compound, the growth is 81.9% with NCI-H522 lung, 76.4% in the test with A549/ATCC NSCLC, 87.5% with 786-0 renal and 89.8% in the test on COLO 205 colon.
On to `COc1cc2oc(-c3cccc(NC(=O)Nc4ccc5c(c4)OCO5)c3)cc(=O)c2c(OC)c1OC`, for which the growth in the test on NCI-H23 lung is 64.5%; in the test on NCI-H226 lung, 87.6%; in the test with NCI-H322M lung it was 79.4%; with HOP-62 NSCLC it was 63.2%; in the test on NCI-H460 lung, 37.7%; in the test on HOP-92 NSCLC, 17.2%. The growth in the test on NCI-H522 lung was 41.5%; in the test with A549/ATCC NSCLC, 61%; with 786-0 renal it was 65.1%; in the test on COLO 205 colon, 75.8%.
Regarding `COc1cc(/C=C2\CCCC3=C2NC(C)=NC3c2cc(OC)c(OC)c(OC)c2)cc(OC)c1OC` (stereo not given), the growth was 33.9% in the test on NCI-H23 lung; 37.7% with NCI-H226 lung; 41.1% in the test with NCI-H322M lung; 22% in the test with HOP-62 NSCLC; -28% (active) in the test with NCI-H460 lung; 70.7% in the test on HOP-92 NSCLC. Also, the growth in the test with NCI-H522 lung was 51.8%; in the test on A549/ATCC NSCLC it was 16.2%; in the test with 786-0 renal, 18%; in the test with COLO 205 colon it was 19.2%.
Turning to `COc1cc(OC)cc(-c2n[nH]nc2-c2ccc3c(c2)OCO3)c1`, the growth is 30.1% in the test on NCI-H23 lung; 92.1% with NCI-H226 lung; 55.5% in the test on NCI-H322M lung; 30.3% in the test on HOP-62 NSCLC; 12% with NCI-H460 lung; 57% in the test on HOP-92 NSCLC. For the same compound, the growth is -41.5% (active) in the test on NCI-H522 lung, 28.9% in the test with A549/ATCC NSCLC, 40% in the test with 786-0 renal and -61.2% (active) in the test with COLO 205 colon.
For `Cc1ccc2nc(SCn3nnc4ccccc4c3=O)[nH]c2c1`, the growth in the test on NCI-H23 lung is 100%; in the test with NCI-H226 lung it was 110%; in the test on NCI-H322M lung, 135%; in the test with HOP-62 NSCLC it was 88.9%; with NCI-H460 lung, 99.5%; in the test with HOP-92 NSCLC, 82.8%. The growth is 89.5% in the test on NCI-H522 lung, 113% in the test on A549/ATCC NSCLC, 107% with 786-0 renal and 75.9% in the test with COLO 205 colon.
As to `COc1ccc(-c2nc3sccn3c2-c2ccnc(NCCNS(=O)(=O)c3ccc(C(F)(F)F)cc3)n2)cc1`, the growth is 15.5% with NCI-H23 lung; 4.55% (active) with NCI-H226 lung; 37.1% with NCI-H322M lung; 46.1% in the test on HOP-62 NSCLC; 15.4% in the test with NCI-H460 lung; 13.4% in the test with HOP-92 NSCLC. Further, the growth in the test with NCI-H522 lung was -1.01% (active); in the test with A549/ATCC NSCLC, 18.9%; with 786-0 renal, 18.4%; in the test on COLO 205 colon, 0.693% (active).
Consider `COc1ccc(C2NC3=C(CCCC3)C(C#N)(C#N)C2(C#N)C#N)cc1` (stereo not given), for which the growth was 91.4% in the test on NCI-H23 lung; 97% in the test on NCI-H226 lung; 109% in the test on NCI-H322M lung; 94.6% in the test on HOP-62 NSCLC; 97.6% in the test with NCI-H460 lung; 103% with HOP-92 NSCLC. For the same compound, the growth was 23.8% in the test on NCI-H522 lung, 106% in the test on A549/ATCC NSCLC, 88.1% in the test with 786-0 renal and 11.8% in the test on COLO 205 colon.
